SKOV3 invasion: Primary qHTS assay for Inhibitors of ovarian cancer metastasis using an organotypic tumor microenvironment (TME) model; SKOV3ip1-GFP adhesion/invasion on 3D omental model, fluorescence; Potency, µM (top dose mostly 45.8 µM), inactives show at the top dose activity change, negative = inhibition, usual class: inhibitors; hit rate 0.1% among 46,000; AID 1963576, 2024;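 note: potency is the fitted concentration of half-maximal effect; plate controls were DMSO wells for no effect and tomatine positive control wells for full effect; nearly all actives have a fitted effect of over 65% in size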
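Adhesion/invasion was scored as fixed GFP-labeled SKOV3ip1 cell counts (488/509 nm), normalized to DMSO and tomatine controls. Cancer cells in serum-free medium, with four compound doses (0.36-46 umol/L), sat 2 hr at RT then 16 hr at 37 C on a 48 hr fibroblast/mesothelial/ECM culture.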
p53null 32C kill: qHTS Screen for Compounds that Selectively Target Cancer Cells with p53 Mutations: Cytotoxicity of p53 Null Cells at the Permissive Temperature | H1299-neo p53 null cells, ATP luminescence, 24 h, 32C | Potency, µM (doses to about 46.1 µM), for inactives: at the highest dose activity change, negative = cytotoxicity, hits mostly cytotoxic | hit rate 0.62% among 55,000 | AID 903, 2007;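 note: potency is the fitted concentration of half-maximal effect; 0% = DMSO only and -100% = full killing by 100 µM tamoxifen; nearly all actives have a fitted effect of over 55% in size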
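AC50 values derive from Hill modelling of qHTS concentration-response data (up to 46 uM) in H1299-neo cells. Cells were treated 24 h at 32C following overnight attachment at 37C; viability was read as cellular ATP.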
PMP22 txn prim: Cell-based coincidence reporter assay to measure PMP22 gene transcription in S16 Pmp22-F2sN cells - Primary screen. S16 Pmp22-F2sN Schwann cells, FLuc/NLuc coincidence luminescence, 24 h. hit rate 2% among 43,000. Potency, µM (titrated, usually from 57.5 µM), for inactives: at the highest dose activity change, negative = inhibition, usual class: inhibitors. AID 1508649, 2021; active = clear falling dose curves in both reporters; inconclusive = both reporters move, but less clearly or upward; inactive = either reporter flat; the % is the NLuc reporter signal; note: potency is the fitted concentration of half-maximal effect; % is set by controls: 0 for no effect and ±100 for the full control effect
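qHTS, 1536-well. Cells seeded, compounds added by pin tool, 24 h 37C. Nano-Glo reagent 1 (lysis/FLuc), 10 min RT, read; Stop&Glo, 10 min RT, read NLuc.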
pS6 MEF inh: Acumen qHTS Assay for Inhibitors of the mTORC1 Signaling Pathway in MEF (Tsc2-/-, p53-/-) Cells: Sytravon; Tsc2-/- p53-/- MEF, phospho-rpS6 immunofluorescence/PI, 24 h; Potency, µM (top dose mostly 38.3 µM), without a hit: top-dose activity change, negative = inhibition, most hits filed as inhibitors; hit rate 0.78% among 44,000; AID 493208, 2011;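 note: potency is the fitted concentration of half-maximal effect; plate controls were DMSO for no effect and rapamycin for full effect; nearly all actives have a fitted effect of over 50% in size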
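Read-out: phospho-S6 Alexa-488 intensity over PI intensity per well, scored as % active cells using thresholds from rapamycin (7.5 nM) and DMSO controls. Tsc2-/-, p53-/- MEFs exposed to compound for 24 h; PI cell count recorded as viability.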
p53null 39C tox: qHTS Screen for Compounds that Selectively Target Cancer Cells with p53 Mutations: Cytotoxicity of p53 Null Cells at the Nonpermissive Temperature. H1299 p53-null (neo) cells, 39C, ATPlite viability, 24 h. Potency, µM (titrated, usually from 46.1 µM), for the others: top-dose activity, negative = cell killing, hits mostly cytotoxic. hit rate 0.97% among 55,000. AID 904, 2007;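 note: potency is the fitted concentration of half-maximal effect; 0% = DMSO only and -100% = full killing by 100 µM tamoxifen; nearly all actives have a fitted effect of over 50% in size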
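Concentration-response (up to 46 uM) was run for 24 h at the nonpermissive 39C on H1299-p53A138V or H1299-neo cells. ATP content was measured with ATPlite luminescence. AC50 values were Hill-modeled after normalizing between DMSO and 100 uM tamoxifen killing.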
S16 viability: Cell viability qHTS assay in S16 Pmp22-F2sN cells. hit rate 0.48% among 43,000. S16 Pmp22-F2sN Schwann cells (luciferase reporters placed in the Pmp22 gene) viability, CellTiter-Glo, 24 h. AID 1508642, 2021. Potency, µM (titrated, usually from 57.5 µM), for the others: at the highest dose activity change, negative = cytotoxicity, actives largely listed as cytotoxic; note: potency is the fitted concentration of half-maximal effect; % is set by controls: 0 for no effect and ±100 for the full control effect; nearly all actives have a fitted effect of over 65% in size
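S16 Schwann cells carrying the Pmp22-F2sN reporter, seeded in 1536-well format, were exposed to library compounds for 24 h at 37C. Viability was read as CellTiter-Glo luminescence after 15 min at room temperature.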
NLuc saturating: Biochemical NLuc saturation counterscreen for small molecule modulators of PMP22 gene expression - Nano-Glo assay. hit rate 4% among 690. Secreted NLuc enzyme (filtered S16 cell medium), Nano-Glo luminescence. shares compounds with PMP22 txn prim. AID 1508638, 2021. Potency, µM (top dose mostly 57.5 µM), inactives show at the top dose activity change, negative = inhibition, actives largely listed as inhibitors; note: potency is the fitted concentration of half-maximal effect; % is set by controls: 0 for no effect and ±100 for the full control effect
NLuc Km counter: Biochemical coelenterazine-based NLuc counterscreen for small molecule modulators of PMP22 gene expression - Km assay. hit rate 5% among 690. Potency, µM (titrated, usually from 57.5 µM), for inactives: top-dose activity change, negative = inhibition, most hits filed as inhibitors. secreted NLuc enzyme, coelenterazine luminescence, Km conditions. shares compounds with PMP22 txn prim. AID 1508639, 2021; note: potency is the fitted concentration of half-maximal effect; % is set by controls: 0 for no effect and ±100 for the full control effect
FLuc ctr PMP22: Biochemical FLuc counterscreen for small molecule modulators of PMP22 gene expression | 690 tested, under 10 active | purified P. pyralis FLuc, luminescence, 10 min | Potency, µM (highest dose often 57.5 µM), for the others: top-dose activity, negative = inhibition, hits mostly inhibitors | AID 1508640, 2021 | shares compounds with PMP22 txn prim; note: % of control where 0% means no effect
Target sequence (P08659 whole entry, looked up): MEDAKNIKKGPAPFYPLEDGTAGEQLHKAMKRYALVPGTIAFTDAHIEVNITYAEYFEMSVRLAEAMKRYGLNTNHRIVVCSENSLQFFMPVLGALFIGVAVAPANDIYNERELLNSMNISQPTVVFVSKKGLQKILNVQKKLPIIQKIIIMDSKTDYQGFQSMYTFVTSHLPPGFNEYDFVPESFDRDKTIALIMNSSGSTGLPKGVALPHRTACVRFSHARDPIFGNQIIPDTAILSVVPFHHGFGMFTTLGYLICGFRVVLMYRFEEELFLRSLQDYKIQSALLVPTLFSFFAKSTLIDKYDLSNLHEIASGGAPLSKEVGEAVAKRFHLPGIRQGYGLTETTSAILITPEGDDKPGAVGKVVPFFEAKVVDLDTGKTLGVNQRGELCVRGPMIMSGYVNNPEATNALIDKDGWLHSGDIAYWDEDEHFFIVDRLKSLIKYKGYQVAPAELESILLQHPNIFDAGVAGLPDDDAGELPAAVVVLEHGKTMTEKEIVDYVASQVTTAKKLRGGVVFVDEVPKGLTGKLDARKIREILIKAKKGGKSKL
S16 viab conf: Cell viability qHTS assay in S16 Pmp22-F2sN cells - Confirmatory screen. Potency, µM (highest dose often 57.5 µM), for the others: at the highest dose activity change, negative = viability loss, hits mostly cytotoxic. AID 1508641, 2021. S16 Schwann cells viability, CellTiter-Glo ATP luminescence, 24 h. hit rate 7% among 690. shares compounds with PMP22 txn prim; note: potency is the fitted concentration of half-maximal effect; % is set by controls: 0 for no effect and ±100 for the full control effect
PMP22 txn conf: Cell-based coincidence reporter assay to measure PMP22 gene transcription in S16 Pmp22-F2sN cells - Confirmatory screen; Potency, µM (highest dose often 57.5 µM), for inactives: at the highest dose activity change, negative = inhibition, hits mostly inhibitors; S16 Schwann cells Pmp22-F2sN, dual luciferase, 24 h; AID 1508646, 2021; hit rate 22% among 690; shares compounds with PMP22 txn prim; active = clear falling dose curves in both reporters; inconclusive = both reporters move, but less clearly or upward; inactive = either reporter flat; the % is the FLuc reporter signal; note: potency is the fitted concentration of half-maximal effect
PMP22 HiBiT cnf: Cell-based HiBiT reporter assay to measure PMP22 protein expression in S16 Pmp22-HiBiT cells - Confirmatory screen | shares compounds with PMP22 txn prim | S16 Schwann cells Pmp22-HiBiT, luminescence, 48 h | Potency, µM (highest dose often 27.9 µM), inactives show at the highest dose activity change, negative = inhibition, most hits filed as inhibitors | 95 tested, under 10 active | AID 1508647, 2021
Target sequence (P25094 whole entry, looked up): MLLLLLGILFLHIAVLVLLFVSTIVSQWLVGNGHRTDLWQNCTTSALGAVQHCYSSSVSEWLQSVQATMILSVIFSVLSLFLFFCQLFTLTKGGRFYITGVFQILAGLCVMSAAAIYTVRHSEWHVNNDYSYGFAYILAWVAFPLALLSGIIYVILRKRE
* marks the source's active call; other numbers are inactive results; i = inactive; ? = inconclusive; . = not tested or not shown. This is a sample that favours compounds with a hit; in the whole collection about 3% have one here. Unless noted, calls come from the whole dose curve; as a rule, active = well fitted curve in the direction sought with a large enough effect; inconclusive = small, poorly fitted or top-dose-only effect, or another doubt; inactive = no such curve, though single readings can be large; an effect the other way counts as inactive or inconclusive.

SMILES	SKOV3 invasion	p53null 32C kill	PMP22 txn prim	pS6 MEF inh	p53null 39C tox	S16 viability	NLuc saturating	NLuc Km counter	FLuc ctr PMP22	S16 viab conf	PMP22 txn conf	others
CCN(CC)CCCNC(=O)c1nn(-c2ccc(C)cc2)c(=O)c2c1c1ccccc1n2C	i	3.6%	?	?	19.6%	?	.	.	.	.	.
Cc1ccc(Cl)cc1NC(=O)Cn1c(=O)cc(C)c2c(C)nn(C)c21	15.3%	-5.3%	18.9µM*	-17.4%	-4.3%	19.4%	-15.4%	-13.5%	4.0%	-20.7%	-26.7%
COc1ccc(S(=O)(=O)NCC(c2cccs2)S(=O)(=O)c2ccc(C)cc2)cc1F (centres undefined)	-6.6%	5.1%	?	-0.8%	1.7%	?	.	.	.	.	.
Cc1cc(C)cc(NC(=O)Cn2nnc(C(=O)NCc3ccccc3Cl)c2N)c1	?	-7.3%	?	-9.0%	?	-15.0%	.	.	.	.	.
COc1ccc(CC(=O)Nc2sc3c(c2C(=O)Nc2cccc(C)c2)CCCCC3)cc1	-1.0%	-13.4%	10µM*	9.27µM*	?	25.1µM*	-15.2%	5.6%	-13.5%	?	?
CCOc1ccc(CCNc2ncnc3onc(C)c23)cc1OCC	6.5%	1.9%	4.74µM*	?	-4.4%	-24.5%	-12.1%	-5.1%	-3.1%	-7.3%	-27.9%
CC(=O)Nc1ccc(-c2nnc3n(CC(C)C)c(=O)c4ccccc4n23)cc1	9.4%	5.7%	?	-18.2%	-6.0%	-15.6%	?	-0.3%	8.1%	-27.4%	-1.8%
Cc1ccc(O)c(-c2n[nH]c3c2C(c2ccc(F)cc2)N(Cc2ccco2)C3=O)c1 (centres undefined)	?	26.0%	20µM*	4.5%	?	-17.2%	-15.0%	?	-3.3%	13.2%	-26.0%
CCN(CC)C(=O)c1ccc(S(=O)(=O)N2CCC(c3nc4ccccc4s3)CC2)cc1	.	-2.8%	.	.	-1.1%	.	.	.	.	.	.
Cc1ccc(S(=O)(=O)c2nnn3c2nc(N2CCOCC2)c2sccc23)cc1C	3.6%	-5.3%	13.4µM*	-9.3%	-12.9%	-7.6%	?	0.2%	-8.8%	1.5%	-45.4%
COc1ccc(Cn2c(SCC(=O)NCc3ccccc3)nc3ccccc32)cc1	-7.2%	20.3%	?	6.7%	34.2%	?	.	.	.	.	.
COCCCNC(=O)c1c(C)nn(-c2ccc(F)cc2)c1-n1cccc1	-10.0%	5.6%	3.5%	-5.2%	-13.8%	-4.8%	.	.	.	.	.
CCOc1ccccc1CNCc1c(C(=O)O)n(Cc2ccccc2)c2cc(OC)ccc12	i	-10.6%	5.4%	-10.6%	?	0.0%	.	.	.	.	.
COc1cc(C(=O)CC2(O)C(=O)N(Cc3ccccc3Cl)c3ccccc32)cc(OC)c1OC (centres undefined)	-11.0%	-3.4%	11.3µM*	4.14µM*	?	-6.0%	-10.6%	-2.4%	8.0%	-2.6%	?
O=c1oc2ccccc2cc1-c1cn2cc(Cc3ccc(Br)cc3)sc2n1	i	7.2%	?	-13.4%	?	-0.7%	2.7%	0.0%	-1.9%	1.1%	?
COc1ccc(OC)c(CNS(=O)(=O)c2ccc3[nH]c4c(c3c2)CCCCC4)c1	14.4%	8.7%	15µM*	-7.9%	39.0%	-18.3%	-11.4%	?	1.6%	0.8%	-16.1%
CCC(=O)N1CCc2cc(S(=O)(=O)CCC(=O)N3CCN(c4ccc(Cl)cc4)CC3)ccc21	1.5%	16.6%	17µM*	-2.2%	-3.3%	-1.5%	?	-4.4%	-2.6%	12.1%	?
CCOc1ccccc1NC(=O)c1c(NCc2ccc(C)o2)sc2c1CCCCC2	0.7%	0.1%	13.4µM*	-10.1%	8.5%	-19.7%	?	?	-26.0%	1.0%	?
CCc1nnc(NC(=O)c2nc(S(C)(=O)=O)ncc2Cl)s1	-7.8%	5.6%	9.46µM*	?	-10.7%	?	?	?	-4.2%	?	13.8µM*	PMP22 HiBiT cnf=?
CCN1CCN(c2ccc(NS(=O)(=O)c3c(C)nc4sccn4c3=O)cc2Cl)CC1	i	-5.1%	8.91µM*	-17.2%	-6.5%	-12.7%	-6.7%	-0.6%	-12.2%	?	-21.7%
CCc1ccc(NC(=O)CC2C(=O)OCCN2CC)cc1 (centres undefined)	i	.	15µM*	?	.	?	-17.2%	-17.3%	-19.2%	-26.6%	?

High-throughput results (PubChem BioAssay)
